This is a sample that favours compounds with a hit; in the whole collection about 2.4% have one here.
TRAIL sens C8 – viability loss with TRAIL in NB7+C8 cells, primary screen, TRAIL sensitizer project, cell-based, ATPlite luminescence; inhibition (viability loss, TRAIL sensitization), % at 10 µM; 360,000 tested, 1% active;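 active = compounds causing at least 50% loss of cell viability in the single-dose screen, relative to plate controls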
STAT1 blocker – STAT1 signaling inhibitors, primary screen, cell-based, HTS, luciferase reporter | AID 920, 2007 | 200,000 tested, 0.35% active | inhibition, % at 5.5 µM | NIH 3T3 STAT1-luciferase reporter, IFN-gamma, luminescence;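 active = inhibition above a set limit, the mean inhibition across all tested compounds plus 3 SD, cut at about 34% in these data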;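 also: 0% = IFN-gamma with DMSO and 100% = IFN-gamma with 300 µM nifuroxazide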
PPC-1+TRAIL kill – compounds killing PPC-1 cancer cells with TRAIL present, primary screen, TRAIL potentiator project, ATPLite luminescence, uHTS | PPC-1 cells + TRAIL, ATPLite viability luminescence | cell killing (% activity), % at 4 µM or 5 µM | 220,000 tested, 0.41% active | AID 1443, 2008;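 active = cell killing above 50% in the first pass at 4 µM, then a duplicate retest at 5 µM averaging 50% or more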;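 also: plate controls were cells with TRAIL plus DMSO for no effect and medium-only wells lacking cells for full effect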
STAT3 blocker – IL-6 driven STAT3 reporter inhibitors, primary screen, U3A cells, luciferase, luminescence, MLSCN library | IL-6 STAT3-luciferase reporter; host cell line lacks STAT1 | inhibition, % at 5.5 µM | 190,000 tested, 0.89% active;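 active = inhibition above the mean inhibition across all screened compounds plus 3 SD, cut at about 44% in these data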;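 also: 0% = DMSO only wells and 100% = 100 µM nifuroxazide control wells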
HSF1 inhib – HSF1 inhibitors in luciferase reporter cells, primary screen, cell-based, NIH3T3, luminescence | NIH3T3-HGL HSE-luciferase, MG132-induced, luminescence 8 h; stronger effect = lower value | activity change, negative = inhibition, % at 7.5 µM (by protocol) | 300,000 tested, 0.77% active | AID 2098, 2009;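 active = more than half of replicate wells show activity change below -50%, luminescence cut by over half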;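 also: luciferase reports HSF-1 transcriptional activity via heat shock element; 0% = median of DMSO wells and -100% = zero luminescence signal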
HSP90 refold inh – HSP90 inhibitors, primary screen, cell lysate, luminescence; Rabbit reticulocyte lysate, luciferase refolding luminescence, 3 h; Heat shock protein HSP 90 (rabbit reticulocyte lysate; luciferase refolding); 290,000 tested, 0.91% active; inhibition, % at 5.6 µM; AID 1789, 2009;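 active = inhibition above the screen-wide mean plus 3 SD, computed separately per campaign, cut at about 16% in these data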;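 also: 0% = DMSO wells and 100% = 60 µM geldanamycin wells; inhibitors lower the luminescence because luciferase stays unfolded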
PPC1 cytotox – cytotoxicity in PPC-1 cells, confirmation, cytotoxicity control for TRAIL apoptosis potentiator project, cell-based, ATP content luminescence; cytotoxicity, % at 5 µM; PPC-1 viability, ATPlite luminescence, overnight; shares compounds with PPC-1+TRAIL kill; AID 1447, 2008; 1,200 tested, 50% active;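 active = reconfirmed compounds whose average cytotoxicity reaches 50% or more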;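 also: 0% = DMSO-treated cells and 100% = wells holding medium but no cells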
The depositor's hits bear a star; . = not tested or not shown.

SMILES	TRAIL sens C8	STAT1 blocker	PPC-1+TRAIL kill	STAT3 blocker	HSF1 inhib	HSP90 refold inh	PPC1 cytotox
CCCc1ccc(C(O)c2ncc(-c3ccc(OC)cc3)[nH]2)cc1 (stereo not given)	-18.8	.	.	.	.	.	.
CCCCCc1c(-c2ccc(Br)cc2)ncn1CCc1ccccc1OC	37.9	.	.	.	.	.	.
CC(=O)Nc1ccc(SCC(=O)c2cc(C)n(Cc3cccs3)c2C)cc1	39.4	47.5*	38.7	95.0*	-69.4*	2.9	39.1
CC(C)C[C@@H]1COc2cc(N3CCSCC3)ccc2S(=O)(=O)N1	8.5	.	.	.	.	.	.
COc1ccc(C(=O)Nc2ccccc2C(=O)N/N=C/c2ccccn2)cc1OC	84.6*	.	75.5*	.	-5.5	4.2	75.2*
CC(=O)N(C)c1ccc(NC(=S)Nc2cccc3ccccc23)cc1	-3.3	-23.0	29.2	-3.9	9.1	2.5	.
Cc1cc(NC2CCCC2)n2nc(C)c(-c3ccccc3)c2n1	-1.0	.	.	.	8.6	0.1	.
CC(Nc1nc(-c2ccc3c(c2)NC(=O)CO3)cs1)c1ccccc1 (stereo not given)	6.8	-12.5	5.2	5.9	-0.6	0.8	.
O=C(O)c1ccc2c(c1)C(=O)N([C@H](Cc1cccc3ccccc13)C(=O)O)C2=O	2.0	.	.	.	.	.	.
O=C(NCCO)c1ccc2c3n(nc2c1)-c1ccccc1CO3	70.2*	.	70.6*	.	14.9	.	70.3*
C[C@H](CO)N1C[C@H](C)[C@@H](CN(C)S(=O)(=O)c2ccc3c(c2)OCCCO3)OCc2cn(nn2)CCCC1=O	0.6	.	.	.	.	.	.
CCOC(=O)c1ccc(Nc2ncnc3ccccc23)cc1	7.9	-13.4	-4.7	16.7	-25.8	-2.3	.
Cc1csc(NC(=O)c2cccc(Cn3nc(C)c(Br)c3C)c2)n1	-13.1	1.2	-14.3	8.8	18.2	10.0	-1.5
Oc1c(N=Nc2ccccn2)ccc2ccccc12	74.5*	-6.7	82.2*	15.1	183.9	9.3	80.1*
C[C@H](CO)N1C[C@H](C)[C@@H](CN(C)C(=O)Nc2ccc3c(c2)OCO3)Oc2ccc(NC(=O)NC3CCCCC3)cc2C1=O	1.0	.	.	.	.	.	.
CC(=O)Nc1ccc(CN2C(=O)C(Cc3ccccc3)ON=C2c2ncccc2C)cc1 (stereo not given)	6.2	.	.	.	.	.	.
COc1ccc(-n2c(C)cc(SC)c(C(C)=O)c2=S)cc1	-4.7	-2.6	13.7	4.3	7.1	2.8	-6.9
CC(=O)Nc1ccc2nc(-c3ccccn3)[nH]c2c1	33.2	-25.9	34.7	1.3	21.8	2.2	.
CC(=O)N=c1sc2nc3ccccc3nc2n1N(C(C)=O)C(C)=O	15.5	8.5	-2.5	2.0	7.2	-1.1	-10.4
Cc1sc2nc(C(C)(C)C)oc(=O)c2c1C	6.9	2.5	-8.6	1.7	2.8	4.5	1.2
Cc1ccc(C#N)c(SCC(=O)Nc2nccs2)n1	46.7	-15.8	54.5*	12.7	-0.7	0.5	58.6*
CCN(CC)CCN1CCN(c2cncc(-c3ccc4ccccc4c3)n2)CC1	28.9	.	.	.	.	.	.
O=C1NC[C@@H](CCCCN2C[C@H](Cc3ccccc3)N(Cc3ccccc3)C(=O)C2=O)N(Cc2ccccc2)C1=O	-6.6	.	.	.	.	.	.
O=C(NCc1ccc(Cl)cc1)N1CCN(C(=O)c2ccccc2)CC1	21.2	.	.	.	.	.	.
O=C(Nc1nc2cc3c(cc2s1)OCO3)c1cccc(N2C(=O)CCC2=O)c1	56.0*	.	49.2	.	.	2.5	58.4*
SMILES	TRAIL sens C8	STAT1 blocker	PPC-1+TRAIL kill	STAT3 blocker	HSF1 inhib	HSP90 refold inh	PPC1 cytotox
NC(=O)c1ccccc1NC(=O)COc1ccc(Cl)cc1	1.0	.	-0.2	.	18.9	-3.1	.
Cc1ccc(CN2CCC2(C)C(=O)NC2CCc3ccccc32)cc1 (stereo not given)	-1.7	.	.	.	.	.	.
Cc1ccc2c(c1)COc1c3ccc(C(=O)NCC4CC4)cc3nn1-2	23.9	.	6.2	.	21.5	.	.
CC(C)NC(=O)C1C(c2ccc(C(F)(F)F)cc2)=Nc2ccccc2N1C(=O)c1cccc2ccccc12 (stereo not given)	8.1	.	.	.	.	.	.
O=S1(=O)N=C(Nc2nc3c(s2)CCCC3)c2ccccc21	75.2*	-54.1	60.4*	5.8	.	3.5	59.5*
COc1ccccc1-c1cncc(NC(C)=O)n1	-13.1	.	.	.	.	.	.
COC(=O)Cc1ccc(NC(=S)N2CCCC(C)C2)cc1 (stereo not given)	-5.4	-4.6	67.8*	3.2	1.5	0.4	69.5*
COc1ccc(S(=O)(=O)N[C@H]2CC[C@H](CCNC(=O)c3ccccc3F)O[C@@H]2CO)cc1	5.1	.	.	.	.	.	.
Cc1cccc(C(=O)NNC(=O)C2CCCCC2)c1O	17.1	.	.	.	.	.	.
Nc1nc(CCl)nc(Nc2ccccc2)n1	9.0	-7.5	24.4	8.7	6.8	2.9	.
COc1ccc(-c2nc(CCl)cs2)cc1	4.0	-18.5	0.9	13.5	-0.7	-0.6	3.5
COc1ccc(N2CCN(CCCNC(=O)C3CCC(CNc4nc(=S)[nH]c5ccccc45)CC3)CC2)cc1 (stereo not given)	19.0	23.1	-2.3	23.5	2.0	3.0	.
O=C(Nc1ccc(Cl)c(C(F)(F)F)c1)c1ccncc1	8.8	-7.9	.	19.3	4.0	0.3	.
O=C(NC(Cc1c[nH]c2ccccc12)C(=O)O)c1cccc(S(=O)(=O)N2CCCCC2)c1 (stereo not given)	-11.6	.	.	.	.	.	.
CCOc1nc(Nc2ccc(OC)cc2)nc(OCC)n1	14.5	4.5	4.0	-1.8	1.8	1.5	.
CCc1ccccc1Nc1ccc(C(=O)O)cc1N	-2.3	-15.1	1.3	-2.3	17.6	2.1	.
CC(=O)OCn1ncc(N2CCOCC2)c(Br)c1=O	8.8	.	.	.	-10.7	4.0	.
CCOC(=O)NC(CC(=O)O)c1ccc(OC)c(OC)c1 (stereo not given)	-16.9	-0.9	39.6	1.3	-13.9	-1.3	.
CCC1Oc2ccccc2N(CC(=O)N2CC(C)CC(C)C2)C1=O (stereo not given)	8.5	.	.	.	.	.	.
CCn1c(=O)c([N+](=O)[O-])c(NCCN(C)C)c2ccccc21	1.9	3.5	0.8	16.6	-0.2	5.4	.
Cc1cc2nc(-c3ccc(SCC(=O)N4CCN(C(=O)c5ccco5)CC4)nc3)[nH]c2cc1C	73.7*	-6.8	65.0*	13.5	1.1	-2.6	63.2*
Nc1ccc(S(=O)(=O)Nc2nccs2)cc1N=Nc1ccccc1[N+](=O)[O-]	3.9	.	.	.	.	.	.
Fc1ccccc1/C=N/Nc1nc(-c2ccccn2)nc2ccccc12	.	.	61.1*	.	0.3	3.4	45.6
CN1CCN(c2ccc(-c3ccc4ccccc4n3)cc2)CC1	89.9*	95.3*	82.0*	112.1*	-89.7*	89.4*	76.8*
